Test [1] deals with Acetylcholinesterase (Homo sapiens) (UniProt P22303). Nature of the test: Acetylcholinesterase (AChE) small molecule antagonists: fluorescence cell-based qHTS assay (AID 1347398; calls by dose curve; note: nearly all actives have a fitted effect of over 50% in size). Particulars: Potency: AChE activity. The procedure, abridged: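 SH-SY5Y, 2,000 cells/well, attached overnight; cmpd 30 min 37 C; acetylthiocholine/Thiolite Green cocktail 40 min RT; fluorescence Ex/Em 490/520 nm.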

The target is the same in test [2]. Nature of the test: Acetylcholinesterase (AChE) small molecule antagonists: enzyme-based qHTS assay with human liver microsomes (AID 1347399; calls by dose curve; note: nearly all actives have a fitted effect of over 60% in size). Particulars: Potency: qHTS inhibition. An outline of the steps: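 Recombinant human AChE (50 mU/mL in the enzyme mix) and human liver microsomes (0.25 mg/mL final) were preincubated with compound and NADPH (0.25 mg/mL final) for 30 min at 37 C. Acetylthiocholine/DTNB was then added; thiocholine was read colorimetrically after 10 min at room temperature.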

Test [3] has as its target Cytochrome P450 2C19 (Homo sapiens) (UniProt P33261). Nature of the test: Cytochrome P450 Family 2 Subfamily C Member 19 (CYP2C19) small molecule antagonists: luciferase reporter qHTS assay (AID 1671197). Note: nearly all actives have a fitted effect of over 65% in size. Note: potency is the fitted concentration of half-maximal effect. The procedure, abridged:
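Enzyme-substrate mix with proluciferin substrate (P450-Glo CYP2C19 system) preincubated with compounds 10 min at room temperature; NADPH regeneration solution added, 37C for 1 h; detection reagent stops reaction, luminescence read after 20 min. Ketoconazole positive control.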

Test [4] deals with Cytochrome P450 1A2 (Homo sapiens) (UniProt P05177). The test can be described thus: Cytochrome P450 Family 1 Subfamily A Member 2 (CYP1A2) small molecule antagonists: luciferase reporter qHTS assay (AID 1671199). Note: nearly all actives have a fitted effect of over 50% in size. Note: potency is the fitted concentration of half-maximal effect. The procedure, abridged: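 Steps: enzyme-substrate mix dispensed; test compounds and furafylline control pinned in; 10 min room temperature; NADPH regeneration solution added, 1 h; reaction stopped with luciferin detection reagent; luminescence read after 20 min.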

Test [5] concerns the target Voltage-gated inwardly rectifying potassium channel KCNH2 (Homo sapiens) (UniProt Q12809). The test can be described thus: Human Ether-a-go-go-Related Gene (hERG) channel small molecule antagonists: fluorescence cell-based qHTS assay (AID 1671200). Note: nearly all actives have a fitted effect of over 50% in size. Note: potency is the fitted concentration of half-maximal effect. The procedure, abridged:
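hERG-U2OS cells plated overnight at 37 C, loaded with FluxOR II dye 1 h at RT in dark; after 10 min, thallium stimulus added. Fluorescence (480/540 nm) read kinetically for 2 min at 1 s intervals.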

For test [6], the target named is Cytochrome P450 3A4 (Homo sapiens) (UniProt P08684). Nature of the test: Cytochrome P450 Family 3 Subfamily A Member 4 (CYP3A4) small molecule antagonists: luciferase reporter qHTS assay (AID 1671201). Note: nearly all actives have a fitted effect of over 50% in size. Note: potency is the fitted concentration of half-maximal effect. An outline of the steps:
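P450-Glo CYP3A4 luminescent assay: compounds preincubated 10 min at room temperature with enzyme and proluciferin substrate, NADPH regeneration added, 1 h room-temperature reaction, stopped with luciferin detection reagent; luminescence read after 20 min. Ketoconazole positive control.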

Test [7] concerns the target Cytochrome P450 2C9 (Homo sapiens) (UniProt P11712). The test can be described thus: Cytochrome P450 Family 2 Subfamily C Member 9 (CYP2C9) small molecule antagonists: luciferase reporter qHTS assay (AID 1671198). Note: nearly all actives have a fitted effect of over 50% in size. Note: potency is the fitted concentration of half-maximal effect. The procedure, abridged: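 P450-Glo proluciferin substrate with CYP2C9 enzyme; 10 min RT preincubation, then NADPH regeneration 1 h at 37C; luciferin detection reagent 20 min RT, luminescence in relative luminescence units.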

The target in test [8] is Cytochrome P450 2D6 (Homo sapiens) (UniProt P10635). The test can be described thus: Cytochrome P450 Family 2 Subfamily D Member 6 (CYP2D6) small molecule antagonists: luciferase reporter qHTS assay (AID 1671196). Note: nearly all actives have a fitted effect of over 50% in size. Note: potency is the fitted concentration of half-maximal effect. An outline of the steps:
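Test chemicals meet CYP2D6 plus proluciferin substrate (10 min, RT); NADPH regenerating solution then drives turnover for 1 h. Detection reagent halts the reaction; luminescence measured after 20 min.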

The results in this text go back to PubChem BioAssay (Tox21).

Each structure is given as a SMILES string. Unmarked numbers belong to inactive results. Inconclusive results are not listed. Active and inactive are the calls of the source. Unless noted, calls come from the whole dose curve; as a rule, active = well fitted curve in the direction sought with a large enough effect in the repeat runs; inconclusive = weak or mixed curves; inactive = no such curve, though single readings can be large; an effect the other way counts as inactive or inconclusive.

Sequence of Acetylcholinesterase (Homo sapiens) (P22303 whole entry, looked up): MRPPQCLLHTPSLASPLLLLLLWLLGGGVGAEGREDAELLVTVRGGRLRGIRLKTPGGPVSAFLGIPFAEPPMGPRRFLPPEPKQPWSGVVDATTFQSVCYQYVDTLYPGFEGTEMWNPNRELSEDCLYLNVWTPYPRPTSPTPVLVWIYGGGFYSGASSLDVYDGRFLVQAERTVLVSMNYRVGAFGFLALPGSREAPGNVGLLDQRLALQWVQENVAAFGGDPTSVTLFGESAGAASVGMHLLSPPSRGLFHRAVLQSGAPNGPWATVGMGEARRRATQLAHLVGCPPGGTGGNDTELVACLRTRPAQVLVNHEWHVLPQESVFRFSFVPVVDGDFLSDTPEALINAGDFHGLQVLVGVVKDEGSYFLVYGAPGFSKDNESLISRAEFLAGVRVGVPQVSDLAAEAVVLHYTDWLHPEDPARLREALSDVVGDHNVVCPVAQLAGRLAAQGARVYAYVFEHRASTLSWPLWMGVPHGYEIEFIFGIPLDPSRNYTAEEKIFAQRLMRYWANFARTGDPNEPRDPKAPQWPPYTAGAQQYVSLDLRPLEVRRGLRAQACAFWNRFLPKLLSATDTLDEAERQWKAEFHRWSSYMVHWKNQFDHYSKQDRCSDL
Sequence of Cytochrome P450 2D6 (Homo sapiens) (P10635 whole entry, looked up): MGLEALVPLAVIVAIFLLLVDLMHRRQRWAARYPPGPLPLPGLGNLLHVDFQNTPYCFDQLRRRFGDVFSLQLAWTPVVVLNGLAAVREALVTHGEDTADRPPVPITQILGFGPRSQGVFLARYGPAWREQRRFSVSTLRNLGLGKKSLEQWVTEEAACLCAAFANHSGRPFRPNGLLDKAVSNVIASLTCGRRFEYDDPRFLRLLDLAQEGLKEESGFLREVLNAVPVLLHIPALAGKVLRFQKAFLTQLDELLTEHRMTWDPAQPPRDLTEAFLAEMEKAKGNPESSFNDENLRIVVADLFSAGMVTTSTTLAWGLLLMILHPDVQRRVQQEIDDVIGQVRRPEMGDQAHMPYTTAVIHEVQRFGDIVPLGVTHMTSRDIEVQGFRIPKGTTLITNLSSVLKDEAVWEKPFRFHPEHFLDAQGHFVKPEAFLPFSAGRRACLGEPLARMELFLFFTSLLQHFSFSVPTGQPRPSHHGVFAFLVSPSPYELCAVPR
Sequence of Cytochrome P450 2C9 (Homo sapiens) (P11712 whole entry, looked up): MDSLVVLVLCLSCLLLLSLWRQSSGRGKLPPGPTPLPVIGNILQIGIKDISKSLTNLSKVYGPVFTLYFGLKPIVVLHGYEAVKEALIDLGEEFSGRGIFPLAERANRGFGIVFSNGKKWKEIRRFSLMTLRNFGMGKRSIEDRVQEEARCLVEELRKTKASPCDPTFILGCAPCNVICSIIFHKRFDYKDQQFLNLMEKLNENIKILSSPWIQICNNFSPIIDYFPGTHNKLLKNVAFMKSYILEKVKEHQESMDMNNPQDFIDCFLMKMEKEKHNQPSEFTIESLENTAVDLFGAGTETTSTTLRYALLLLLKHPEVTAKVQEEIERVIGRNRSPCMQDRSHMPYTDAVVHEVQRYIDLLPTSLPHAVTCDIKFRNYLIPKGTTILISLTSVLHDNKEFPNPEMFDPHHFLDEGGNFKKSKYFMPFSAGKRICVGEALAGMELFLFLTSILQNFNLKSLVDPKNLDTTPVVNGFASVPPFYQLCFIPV
Sequence of Cytochrome P450 1A2 (Homo sapiens) (P05177 whole entry, looked up): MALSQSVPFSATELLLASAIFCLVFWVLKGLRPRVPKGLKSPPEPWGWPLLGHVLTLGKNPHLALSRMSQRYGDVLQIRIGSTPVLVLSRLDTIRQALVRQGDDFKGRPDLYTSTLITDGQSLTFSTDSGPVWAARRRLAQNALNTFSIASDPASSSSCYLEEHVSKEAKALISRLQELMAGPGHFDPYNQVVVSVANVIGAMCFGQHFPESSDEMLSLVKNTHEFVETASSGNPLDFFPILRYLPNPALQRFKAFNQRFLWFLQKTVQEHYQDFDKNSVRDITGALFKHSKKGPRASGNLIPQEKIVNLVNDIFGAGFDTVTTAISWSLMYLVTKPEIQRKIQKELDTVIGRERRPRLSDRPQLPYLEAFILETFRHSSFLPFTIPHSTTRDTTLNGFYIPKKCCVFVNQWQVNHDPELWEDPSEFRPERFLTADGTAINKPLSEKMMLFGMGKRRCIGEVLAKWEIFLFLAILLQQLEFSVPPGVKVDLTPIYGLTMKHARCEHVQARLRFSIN
Sequence of Cytochrome P450 3A4 (Homo sapiens) (P08684 whole entry, looked up): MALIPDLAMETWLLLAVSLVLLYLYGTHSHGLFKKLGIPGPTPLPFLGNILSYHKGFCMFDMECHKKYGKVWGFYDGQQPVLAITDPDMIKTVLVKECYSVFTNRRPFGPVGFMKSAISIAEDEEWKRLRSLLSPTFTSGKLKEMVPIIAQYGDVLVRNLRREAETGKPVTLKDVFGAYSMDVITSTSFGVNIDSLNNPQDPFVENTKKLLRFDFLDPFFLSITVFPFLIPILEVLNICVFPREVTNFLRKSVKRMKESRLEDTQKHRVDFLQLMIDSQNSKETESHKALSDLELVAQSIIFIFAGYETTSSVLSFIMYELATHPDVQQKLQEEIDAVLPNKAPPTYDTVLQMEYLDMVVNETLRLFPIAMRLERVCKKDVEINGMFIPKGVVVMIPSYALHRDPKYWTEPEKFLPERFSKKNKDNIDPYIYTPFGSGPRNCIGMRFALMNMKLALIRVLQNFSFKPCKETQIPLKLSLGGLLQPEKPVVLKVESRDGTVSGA
Sequence of Voltage-gated inwardly rectifying potassium channel KCNH2 (Homo sapiens) (Q12809 whole entry, looked up): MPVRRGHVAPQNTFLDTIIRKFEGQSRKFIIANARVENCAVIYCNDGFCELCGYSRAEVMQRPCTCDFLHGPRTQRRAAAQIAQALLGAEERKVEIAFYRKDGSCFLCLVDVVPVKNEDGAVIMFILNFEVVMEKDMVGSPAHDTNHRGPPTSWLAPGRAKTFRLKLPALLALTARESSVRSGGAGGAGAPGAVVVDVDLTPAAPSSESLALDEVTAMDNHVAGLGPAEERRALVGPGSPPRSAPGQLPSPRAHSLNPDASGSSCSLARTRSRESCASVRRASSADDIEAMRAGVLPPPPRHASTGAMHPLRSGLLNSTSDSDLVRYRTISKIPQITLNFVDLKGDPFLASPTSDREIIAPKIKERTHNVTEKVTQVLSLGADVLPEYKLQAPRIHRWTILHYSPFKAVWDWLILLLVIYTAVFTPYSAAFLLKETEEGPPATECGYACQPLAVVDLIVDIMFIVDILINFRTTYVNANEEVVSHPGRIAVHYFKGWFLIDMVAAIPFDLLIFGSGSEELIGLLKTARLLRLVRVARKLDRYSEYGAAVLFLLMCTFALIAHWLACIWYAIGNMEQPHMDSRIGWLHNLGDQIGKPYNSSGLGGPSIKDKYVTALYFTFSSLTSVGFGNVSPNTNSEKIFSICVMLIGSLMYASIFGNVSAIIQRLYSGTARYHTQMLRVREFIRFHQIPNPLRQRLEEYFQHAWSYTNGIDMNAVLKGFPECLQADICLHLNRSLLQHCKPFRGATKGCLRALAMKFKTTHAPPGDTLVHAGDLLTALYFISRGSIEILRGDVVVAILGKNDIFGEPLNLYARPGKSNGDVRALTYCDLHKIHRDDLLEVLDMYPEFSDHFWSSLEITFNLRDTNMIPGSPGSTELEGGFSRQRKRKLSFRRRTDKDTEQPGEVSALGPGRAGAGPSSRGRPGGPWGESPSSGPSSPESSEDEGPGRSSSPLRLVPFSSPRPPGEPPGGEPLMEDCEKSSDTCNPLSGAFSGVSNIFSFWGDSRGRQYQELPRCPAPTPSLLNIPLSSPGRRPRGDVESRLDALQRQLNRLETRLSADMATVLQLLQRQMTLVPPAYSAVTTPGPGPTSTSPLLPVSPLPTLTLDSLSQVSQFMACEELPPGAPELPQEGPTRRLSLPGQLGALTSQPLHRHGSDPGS
Sequence of Cytochrome P450 2C19 (Homo sapiens) (P33261 whole entry, looked up): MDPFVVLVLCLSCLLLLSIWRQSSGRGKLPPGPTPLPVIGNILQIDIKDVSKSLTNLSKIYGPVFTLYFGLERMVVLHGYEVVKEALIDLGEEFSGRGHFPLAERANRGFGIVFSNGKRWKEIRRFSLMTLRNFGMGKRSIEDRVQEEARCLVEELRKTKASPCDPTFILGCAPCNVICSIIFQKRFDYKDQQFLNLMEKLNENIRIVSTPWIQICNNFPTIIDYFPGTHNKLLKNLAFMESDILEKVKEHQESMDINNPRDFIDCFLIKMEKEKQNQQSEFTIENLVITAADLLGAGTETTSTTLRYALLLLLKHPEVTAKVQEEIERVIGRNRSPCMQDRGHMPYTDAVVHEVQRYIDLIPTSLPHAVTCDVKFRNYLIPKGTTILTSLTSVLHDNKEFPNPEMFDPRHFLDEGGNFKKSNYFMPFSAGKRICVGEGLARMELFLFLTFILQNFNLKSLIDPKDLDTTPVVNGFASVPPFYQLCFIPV

For the compound `COc1cc(OC)nc(Sc2cccc(Cl)c2C(=O)O)n1`, the Potency entry in test [1], in test [2], in test [3], in test [4], in test [5] and in test [6] was “inactive” throughout.
`COC(=O)C1=CCCN(C)C1`: the Potency result in test [1], in test [2], in test [3], in test [7], in test [4] and in test [5] was “inactive” in each case. For the same compound, the Potency entry in test [6] is “inactive”.
`CSc1nc(N=[N+]=[N-])nc(NC(C)C)n1`: the Potency result in test [1], in test [2], in test [5] and in test [6] was “inactive” in each case. Further, the Potency in test [3] was 71 µM (active); in test [7], 79.6 µM (active); in test [4] it was 28.3 µM (active).
In the case of `CC(C(=O)c1ccccc1)N(C)C` (centres undefined), the Potency result in test [1], in test [2], in test [4] and in test [5] was “inactive” each time. Besides, the Potency in test [3] was 4.9 µM (active).
Turning to `NC1=NC(=O)C(c2ccccc2)O1` (centres undefined), the Potency result in test [1], in test [2], in test [3], in test [7], in test [4] and in test [5] was “inactive” throughout. Also, the Potency entry in test [6] was “inactive”.
For the compound `OC(c1ccccc1)(c1ccccc1)C1CCNCC1`, the Potency entry in test [1], in test [2], in test [7] and in test [6] was “inactive” throughout. In addition, the Potency in test [3] was 4.36 µM (active).
On to `c1cc2c(c(N3CCNCC3)c1)OCCO2`, for which the Potency result in test [1], in test [2], in test [3], in test [7] and in test [6] was “inactive” each time.
In the case of `CNC(=O)Oc1ccccc1C1OCCO1`, the Potency entry in test [1], in test [2], in test [3], in test [5] and in test [6] was “inactive” throughout.
Regarding `CC(C)(C)C(=O)C(Oc1ccc(Cl)cc1)n1cncn1` (centres undefined), the Potency entry in test [1], in test [8] and in test [5] was “inactive” each time. For the same compound, the values for the Potency in test [7], in test [4] and in test [6] were 12.6 µM (active), 35.5 µM (active) and 0.399 µM (active), respectively.
For `N#CCCC#N`, the Potency entry in test [1], in test [2], in test [7], in test [4], in test [5] and in test [6] was “inactive” in each case.
Take `ClCC(Cl)(Cl)Cl`: the Potency result in test [1], in test [2], in test [7], in test [4] and in test [6] was “inactive” throughout.
As to `O=C(CCN1CC1)OCC(CO)(COC(=O)CCN1CC1)COC(=O)CCN1CC1`, the Potency result in test [1], in test [2], in test [7] and in test [6] was “inactive” throughout.
As for `CCOC(=O)CP(=O)(OCC)OCC`, the Potency result in test [1], in test [8], in test [3], in test [7], in test [5] and in test [6] was “inactive” each time.
As for `O=C1CN=C(c2ccccc2)c2cc([N+](=O)[O-])ccc2N1`, the Potency result in test [1], in test [2], in test [3], in test [4] and in test [6] was “inactive” in each case.
`CN1CCC(N(Cc2ccccc2)c2ccccc2)CC1`: the Potency result in test [1], in test [3], in test [7] and in test [6] was “inactive” throughout. Besides, the Potency in test [8] is 0.309 µM (active).
Turning to `Cc1coc2c1CCC(C)C2` (centres undefined), the Potency result in test [1], in test [2] and in test [5] was “inactive” throughout. The Potency in test [6] is 29.2 µM (active).
`CNNC`: the Potency entry in test [1], in test [3], in test [7] and in test [5] was “inactive” in each case. Besides, in test [8], the Potency is 65.4 µM (active).
Turning to `CN1CCC(O)(c2ccc(F)cc2)C(C(=O)c2ccc(F)cc2)C1` (centres undefined), the Potency entry in test [1], in test [7] and in test [4] was “inactive” in each case. Further, the Potency in test [8] is 17.4 µM (active).
Take `COc1cccc(C(=O)NN(C(=O)c2cc(C)cc(C)c2)C(C)(C)C)c1C`: the Potency entry in test [1] and in test [5] was “inactive” throughout. Besides, the Potency in test [8] was 39.9 µM (active); in test [7] it was 17.8 µM (active); in test [6], 0.71 µM (active).
With `Cc1cccc(C#N)c1`, the Potency entry in test [1], in test [8], in test [3], in test [7], in test [5] and in test [6] was “inactive” in each case.
As for `ClC(Cl)(Cl)C(Cl)(Cl)Cl`, the Potency result in test [1], in test [2], in test [7], in test [5] and in test [6] was “inactive” throughout.
As for `Nc1cc(Cl)ccc1O`, the Potency entry in test [1] is “inactive”. The Potency in test [8] was 34.4 µM (active); in test [3], 21.7 µM (active); in test [7], 30.7 µM (active); in test [4], 30.7 µM (active); in test [6] it was 21.7 µM (active).
In the case of `CC(C(O)c1ccccc1)N(C)C/C=C/c1ccccc1` (centres undefined), the Potency entry in test [1], in test [2] and in test [6] was “inactive” each time. Also, the Potency in test [5] was 10.7 µM (active).
On to `CCOC(=O)NC(=S)Nc1ccccc1NC(=S)NC(=O)OCC`, for which the Potency result in test [1], in test [2] and in test [5] was “inactive” throughout. The Potency is 5.03 µM (active) in test [3], 31.7 µM (active) in test [4] and 25.2 µM (active) in test [6].
As to `CC1CCC(=O)O1` (centres undefined), the Potency entry in test [1], in test [2], in test [7], in test [5] and in test [6] was “inactive” each time.
